About 350 (25%) of roughly 1,400 compounds were called active. Not shown: some 2% with an inconclusive outcome. Only a sample is shown. Measured potencies and affinities stand elsewhere. Unmarked numbers belong to inactive results. The rule behind the calls is not given here.

This experiment can be described thus: inhibitors of Clostridioides difficile proliferation – 4-point retest, confirmation (AID 1224921).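 Note: plate controls were DMSO wells for no effect and levofloxacin 16 µg/mL wells for full effect.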 As to conditions: Clostridioides difficile clinical isolate growth, OD600, 24 h, hits give low values; at 30 µM unless noted.
Turning to `CCCNC(=O)N(C)C[C@@H]1Oc2cc(C#Cc3cccc(F)c3)ccc2S(=O)(=O)N([C@H](C)CO)C[C@H]1C`, the max activity was 64.3%.

`O=C(Nc1cc(F)ccc1F)N[C@H]1CC[C@@H](CC(=O)N2CCc3ccccc3C2)O[C@@H]1CO`: the max activity is 31.4%.

Consider `CO[C@H]1CN(C)C(=O)c2cc(NS(=O)(=O)c3cccc(F)c3)ccc2OC[C@H](C)N(Cc2cc(F)ccc2F)C[C@@H]1C`, for which the max activity was -7.26% [at 8 µM]. Then `CCCN1C[C@@H](C)[C@H](OC)CN(C)C(=O)c2cc(NC(=O)CC)ccc2OC[C@@H]1C`, with -10.1%. For `COc1ccc(NC(=O)Nc2ccc3c(c2)[C@H]2C[C@H](CC(=O)NCc4ccccc4F)O[C@@H](CO)[C@H]2O3)cc1` the value was -14.5% [at 8 µM]; for `C[C@H]1CN([C@@H](C)CO)C(=O)c2cccc(NC(=O)NC3CCCCC3)c2O[C@H]1CN(C)C(=O)Nc1ccc(C(F)(F)F)cc1`, 17.7% [at 7.5 µM].

As to `CO[C@@H]1CN(C)C(=O)c2ccc(NC(=O)C3CC3)cc2OC[C@H](C)N(Cc2cncnc2)C[C@@H]1C`, the max activity is -6.19% [at 1.95 µM]. Then `CO[C@H]1CN(C)C(=O)c2ccc(NC(=O)C3CC3)cc2OC[C@H](C)N(Cc2cncnc2)C[C@@H]1C`, with -11.8%; and `CO[C@H]1CN(C)C(=O)c2ccc(NC(C)=O)cc2OC[C@@H](C)N(Cc2cc(F)ccc2F)C[C@H]1C`, with -8.57% [at 1.95 µM]. For `CCCNC(=O)Nc1ccc2c(c1)OC[C@@H](C)N(Cc1ccccc1)C[C@H](C)[C@H](OC)CN(C)C2=O` the value was 33.5%; for `CCS(=O)(=O)Nc1ccc2c(c1)C(=O)N(C)C[C@H](OC)[C@H](C)CN(CC1CCCC1)[C@H](C)CO2`, -9.54% [at 1.95 µM]. Then `C[C@H](CO)N1C[C@H](C)[C@@H](CN(C)Cc2ccccc2)Oc2ccc(NC(=O)Nc3cccc4ccccc34)cc2CC1=O`, with 21.6%; and `C[C@@H]1CN([C@@H](C)CO)C(=O)Cc2cc(NC(=O)Nc3ccc(C(F)(F)F)cc3)ccc2O[C@@H]1CN(C)Cc1ccccc1`, with 36.8% [at 35 µM]; and `CC(C)NC(=O)Nc1ccc2c(c1)CC(=O)N([C@@H](C)CO)C[C@@H](C)[C@@H](CN(C)Cc1ccc(-c3ccccc3)cc1)O2`, with 42.2%. Turning to `C[C@@H]1CN([C@@H](C)CO)C(=O)Cc2cc(NC(=O)CCCN(C)C)ccc2O[C@H]1CN(C)Cc1ccc(Oc2ccccc2)cc1`, the max activity is 12.2% [at 8 µM]. Then `C[C@@H]1CN([C@H](C)CO)C(=O)Cc2cc(NC(=O)Nc3cccc4ccccc34)ccc2O[C@H]1CN(C)Cc1ccccc1`, with 31.3% [at 8 µM]. Then `C[C@@H]1CN([C@@H](C)CO)C(=O)Cc2cc(NC(=O)Nc3cccc4ccccc34)ccc2O[C@H]1CN(C)Cc1ccccc1`, with 34.5%.

Turning to `CCCN(C)C[C@H]1Oc2cc(C#CCC3CCCC3)ccc2S(=O)(=O)N([C@@H](C)CO)C[C@H]1C`, the max activity is 28.1% [at 8 µM]. For `CCCN1C[C@H](C)[C@@H](OC)CN(C)C(=O)c2ccc(NC(=O)c3ccc(F)cc3)cc2OC[C@@H]1C` the value was -10.8% [at 1.95 µM]; for `CO[C@@H]1CN(C)C(=O)c2cc(NC(C)=O)ccc2OC[C@@H](C)N(Cc2nccs2)C[C@@H]1C`, 17.3%; for `O=C(C[C@@H]1C[C@H]2c3cc(NC(=O)NC4CCCC4)ccc3O[C@H]2[C@@H](CO)O1)NCc1ccccc1F`, -6.86% [at 1.95 µM]. Then `CO[C@H]1CN(C)C(=O)c2ccc(NC(C)=O)cc2OC[C@H](C)N(C(=O)c2ccccc2F)C[C@@H]1C`, with -11.1% [at 0.5 µM].

For the compound `C[C@@H]1CN([C@H](C)CO)S(=O)(=O)c2ccc(/C=C/c3ccccc3)cc2O[C@@H]1CN(C)C(=O)Nc1cc(F)ccc1F`, the max activity was 35.6%.

Regarding `CO[C@H]1CN(C)C(=O)c2cc(NC(=O)C3CCC3)ccc2OC[C@@H](C)N(Cc2ccc(F)cc2)C[C@@H]1C`, the max activity is 29.4%. Then `CCC(=O)N1C[C@@H](C)[C@H](OC)CN(C)C(=O)c2ccc(NC(=O)c3cc(C)on3)cc2OC[C@@H]1C`, with -1.88% [at 1.95 µM]. For `C[C@@H](NC(=O)C[C@H]1C=C[C@@H](NC(=O)CN2CCOCC2)[C@H](CO)O1)c1ccccc1`, the max activity was -14.1% [at 8 µM]. Then `CCC(=O)Nc1ccc2c(c1)C(=O)N(C)C[C@H](OC)[C@H](C)CN(C(=O)CN1CCOCC1)[C@@H](C)CO2`, with -5.93% [at 8 µM]; and `COc1cccc(NC(=O)N[C@H]2C=C[C@H](CC(=O)NCc3ccncn3)O[C@@H]2CO)c1`, with -9.51% [at 0.5 µM].

As to `CCCC#Cc1ccc2c(c1)O[C@@H](CN(C)Cc1ccncc1)[C@@H](C)CN([C@H](C)CO)S2(=O)=O`, the max activity was 33.3%. Then `CO[C@H]1CN(C)C(=O)c2cc(NC(C)=O)ccc2OC[C@@H](C)N(CC2CCCCC2)C[C@H]1C`, with -7.37% [at 1.95 µM]; and `O=C(N[C@H]1C=C[C@@H](CC(=O)N2CCc3ccccc3C2)O[C@H]1CO)C1CC1`, with -11.9% [at 1.95 µM]; and `Cc1ccc(-c2ccc3c(c2)O[C@H](CN(C)C(=O)NC(C)C)[C@H](C)CN([C@@H](C)CO)S3(=O)=O)cc1`, with 20.5%. Then `Cc1ccc(-c2ccc3c(c2)O[C@H](CN(C)Cc2ccncc2)[C@@H](C)CN([C@@H](C)CO)S3(=O)=O)cc1`, with 32.6%.

`C/C=C/c1cnc2c(c1)C(=O)N([C@@H](C)CO)C[C@H](C)[C@H](CN(C)Cc1ccc(F)cc1)O2`: the max activity is 9.72%. Then `O=C(N[C@H]1C=C[C@@H](CC(=O)N2CCc3ccccc3C2)O[C@@H]1CO)C1CC1`, with -6.96%. For `CC(C)C#Cc1ccc2c(c1)O[C@@H](CN(C)Cc1cccnc1)[C@H](C)CN([C@H](C)CO)S2(=O)=O` the value was 36.4%.

Consider `COc1ccc(-c2ccc([C@@H]3[C@H](C#N)N(C(=O)C4CCCC4)[C@H]3CO)cc2)cc1`, for which the max activity was -7.24% [at 1.95 µM]. For `C/C=C/c1cnc2c(c1)C(=O)N([C@H](C)CO)C[C@H](C)[C@H](CN(C)Cc1ccc(F)cc1)O2` the value was 14.8%; for `COc1cccc(-c2ccc3c(c2)O[C@H](CN(C)Cc2ccncc2)[C@@H](C)CN([C@@H](C)CO)S3(=O)=O)c1`, 21.8% [at 35 µM]. For `CO[C@H]1CN(C)C(=O)c2cc(NC(=O)c3cccc(F)c3)ccc2OC[C@@H](C)N(C(C)=O)C[C@H]1C` the value was 19% [at 8 µM]. Then `CC(C)CC#Cc1ccc2c(c1)O[C@H](CN(C)Cc1cccnc1)[C@@H](C)CN([C@@H](C)CO)S2(=O)=O`, with 39.7%. For `CO[C@H]1CN(C)C(=O)c2cc(NC(=O)Nc3cccc(F)c3)ccc2OC[C@@H](C)N(C)C[C@H]1C`, the max activity was -11.4% [at 1.95 µM]. Then `C[C@H](CO)N1C[C@H](C)[C@@H](CN(C)Cc2cccnc2)Oc2cc(C#CC3CCCCC3)ccc2S1(=O)=O`, with 30.4%; and `O=C(C[C@H]1C[C@@H]2c3cc(NC(=O)Nc4ccc(F)cc4)ccc3O[C@@H]2[C@H](CO)O1)NC1CCCCC1`, with 16%; and `CCCC(=O)Nc1ccc2c(c1)OC[C@@H](C)N(Cc1ccncc1)C[C@H](C)[C@H](OC)CN(C)C2=O`, with 14.1%. Then `O=C(C[C@@H]1C[C@H]2c3cc(NC(=O)Nc4ccc(C(F)(F)F)cc4)ccc3O[C@H]2[C@@H](CO)O1)NC1CCCCC1`, with -15.4% [at 1.95 µM]; and `CO[C@H]1CN(C)C(=O)c2cc(NC(=O)c3ccccc3)ccc2OC[C@H](C)N(C(=O)CN(C)C)C[C@H]1C`, with -13% [at 1.95 µM]; and `CO[C@@H]1CN(C)C(=O)c2cc(NC(=O)c3cc(C)on3)ccc2OC[C@@H](C)N(C(C)=O)C[C@@H]1C`, with -12.6% [at 1.95 µM]. Then `O=C(C[C@H]1CC[C@H]2[C@@H](COC[C@H](O)CN2Cc2cc(F)ccc2F)O1)NCc1ccc(F)cc1`, with -6.27%.

Take `O=C(C[C@H]1CC[C@H]2[C@@H](COC[C@@H](O)CN2Cc2cc(F)ccc2F)O1)NCc1ccc(Cl)cc1`: the max activity was 12.5%. For the compound `C[C@H](CO)N1C[C@H](C)[C@H](CN(C)C)Oc2cc(-c3ccccc3F)ccc2S1(=O)=O`, the max activity was -3.75% [at 1.95 µM].

With `COc1ccc(S(=O)(=O)Nc2cccc3c2O[C@@H](CN(C)S(=O)(=O)c2c(C)noc2C)[C@H](C)CN([C@H](C)CO)C3=O)cc1`, the max activity is 14.4%. For `Cc1ccc(-c2ccc3c(c2)O[C@@H](CN(C)Cc2ccncc2)[C@@H](C)CN([C@@H](C)CO)S3(=O)=O)cc1` the value was 21.6%; for `CCC(=O)Nc1ccc2c(c1)OC[C@@H](C)N(CC1CCCCC1)C[C@H](C)[C@H](OC)CN(C)C2=O`, 11.5%; for `CC(C)[C@@H](C)NC(=O)N(C)C[C@@H]1OCc2ccccc2-c2ccccc2C(=O)N([C@@H](C)CO)C[C@H]1C`, 34.8%. Then `CO[C@H]1CN(C)C(=O)c2ccc(NC(=O)C3CC3)cc2OC[C@@H](C)N(Cc2cncnc2)C[C@@H]1C`, with -5.55%; and `COc1ccc(-c2ccc3n(c2=O)C[C@H]2[C@H](CO)[C@@H](C(=O)N4CCOCC4)[C@@H]3N2C)cc1`, with -4.95%; and `CC(C)CC#Cc1ccc2c(c1)O[C@H](CN(C)Cc1ccncc1)[C@H](C)CN([C@H](C)CO)S2(=O)=O`, with 19.2% [at 8 µM].
